Data: PubChem BioAssay
Activity calls are given as the source filed them. Unless noted, how the calls were made is not given here.

Tests used:
[1] = HepG2 liver cancer cell viability effects, profiling panel, resazurin fluorescence, 24 h, PK04 Diversity Set (AID 1172); conditions: higher = more signal; further: test concentration not given here
[2] = basal S. cerevisiae growth modulation, no modifier, primary screen, OD600, strain BY4716, 24 h, basal condition (AID 1173); conditions: OD600, 24 h, higher = more signal, called active from +8 up or from −8 down
[3] = MM1S myeloma cell viability, profiling panel, resazurin fluorescence, basal, 24 h, PK04 Diversity Set (AID 1174); conditions: higher = more signal, called active from +8 up or from −8 down;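 further: MM1S multiple myeloma cell line; test concentration not given here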
[4] = biological target: Dihydroorotate dehydrogenase (quinone), mitochondrial (Plasmodium falciparum (isolate 3D7)) (UniProt Q08210); assay: PfDHODH enzyme inhibitors, primary screen, biochemical, C-terminal His tag, absorbance 600 nm (AID 1175); conditions: DCIP absorbance 600 nm, higher = more signal, called active from +8 up or from −8 down;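 further: recombinant parasite enzyme with a five histidine tag at its C terminus; test concentration not given here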
[5] = P. aeruginosa biofilm formation inhibitors, primary screen, strain PAO1, LB-PBS medium, absorbance 600 nm (AID 1176); further: test concentration not given here; conditions: P. aeruginosa PAO1 growth/biofilm, A600, 12 h; higher = more signal
[6] = S. cerevisiae RM11-1a growth modifiers, primary screen, strain RM11-1a, OD600, basal, 24 h (AID 1177); conditions: OD600, 24 h, higher = more signal, called active from +8 up or from −8 down;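 further: cultures grown under basal conditions with no added stressor; test concentration not given here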
[7] = E. coli acrAB mutant growth effects, primary screen, E. coli filamentation inducers, strain DRC39, OD650, 24 h (AID 1178); conditions: higher = more signal, called active from +8 up or from −8 down;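 further: growth measured as culture turbidity by optical density at 650 nm; test concentration not given here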
[8] = E. coli acrAB mutant growth effects, primary screen, E. coli filamentation inducers, strain DRC39, OD650, 48 h (AID 1179);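 further: screen aims at cell division blockers that make cells filament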; conditions: E. coli DRC39 delta-acrAB growth, higher = more signal, called active from +8 up or from −8 down
[9] = RPMI8226 myeloma cell viability, profiling panel, resazurin fluorescence, basal, 24 h, PK04 Diversity Set (AID 1180); conditions: higher = more signal;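 further: RPMI8826 multiple myeloma cell line at 5000 cells per well; test concentration not given here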
[10] = biological target: E3 ubiquitin-protein ligase XIAP (Homo sapiens) (UniProt P98170); assay: XIAP binders, primary screen, biophysical, small-molecule microarray, fluorescence 635 nm (AID 1181); conditions: small-molecule microarray binding, higher = more signal;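 further: score merges 667 nm emission and signal to noise over triplicate slides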
E3 ubiquitin-protein ligase XIAP (Homo sapiens), sequence (P98170 whole entry, looked up): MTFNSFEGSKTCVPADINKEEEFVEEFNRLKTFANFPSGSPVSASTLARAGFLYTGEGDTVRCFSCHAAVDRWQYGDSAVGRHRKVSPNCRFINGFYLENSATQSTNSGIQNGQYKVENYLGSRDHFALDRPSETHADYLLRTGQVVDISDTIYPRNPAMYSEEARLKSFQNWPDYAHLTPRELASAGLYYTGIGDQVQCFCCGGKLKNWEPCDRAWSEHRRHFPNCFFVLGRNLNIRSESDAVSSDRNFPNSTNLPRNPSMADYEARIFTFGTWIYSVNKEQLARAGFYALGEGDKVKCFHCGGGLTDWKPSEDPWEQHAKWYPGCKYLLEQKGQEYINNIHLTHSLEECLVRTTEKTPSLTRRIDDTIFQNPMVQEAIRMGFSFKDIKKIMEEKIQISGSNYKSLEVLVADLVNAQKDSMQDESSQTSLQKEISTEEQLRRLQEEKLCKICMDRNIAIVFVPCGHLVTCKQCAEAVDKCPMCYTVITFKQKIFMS

Dihydroorotate dehydrogenase (quinone), mitochondrial (Plasmodium falciparum (isolate 3D7)), sequence (Q08210 whole entry, looked up): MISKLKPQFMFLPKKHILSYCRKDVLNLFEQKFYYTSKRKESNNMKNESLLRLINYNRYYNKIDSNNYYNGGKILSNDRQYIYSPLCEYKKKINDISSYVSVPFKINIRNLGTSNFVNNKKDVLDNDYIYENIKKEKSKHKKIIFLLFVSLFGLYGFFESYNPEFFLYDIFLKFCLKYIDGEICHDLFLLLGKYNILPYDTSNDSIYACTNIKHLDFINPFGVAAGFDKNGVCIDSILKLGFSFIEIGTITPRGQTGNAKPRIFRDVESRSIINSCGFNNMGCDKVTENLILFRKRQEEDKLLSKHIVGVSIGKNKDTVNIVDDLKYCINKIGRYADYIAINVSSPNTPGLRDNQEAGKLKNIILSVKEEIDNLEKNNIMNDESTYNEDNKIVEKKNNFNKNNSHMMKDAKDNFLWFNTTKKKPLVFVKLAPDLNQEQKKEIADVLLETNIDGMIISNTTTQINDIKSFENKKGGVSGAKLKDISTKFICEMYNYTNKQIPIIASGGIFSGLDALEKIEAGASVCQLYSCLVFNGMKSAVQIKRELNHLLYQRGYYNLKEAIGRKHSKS

SMILES	z-score [1]	z-score [2]	z-score [3]	composite z-score [4]	z-score [5]	z-score [6]	z-score [7]	z-score [8]	z-score [9]	composite z-score [10]
CC(CCN1CCCc2nc(C)c(C)cc21)=NO[C@H](C)c1cn([C@H](CO)Cc2ccccc2)nn1	-0.325	0.454 (inactive)	0.307 (inactive)	1.27 (inactive)	-0.291 (inactive)	0.512 (inactive)	-0.801 (inactive)	-0.922 (inactive)	0.0883	0.0015
CCOC(=O)[C@H](Cc1ccccc1)NC(=O)CCC1CC(OC(=O)NCc2ccc3c(c2)OCO3)CC2(CCCC(COC(=O)NCCOC)O2)O1 (stereo not given in full)	0.0491	-0.914 (inactive)	0.808 (inactive)	-2.56 (inactive)	-0.871 (inactive)	0.0059 (inactive)	-0.477 (inactive)	0.525 (inactive)	-0.0023	0.0374
CO[C@H]1COC(=O)CCC[C@H](C)[C@H](OC)COC(=O)CC=C[C@@H]1C	0.631	-2.21 (inactive)	0.364 (inactive)	-1.04 (inactive)	-0.692 (inactive)	-1.93 (inactive)	0.115 (inactive)	0.757 (inactive)	0.541	0.0593
C[C@@H]1CC[C@@H](C(=O)O)N[C@H]1c1cccc(N2CCOCC2)c1	0.764	-1.62 (inactive)	0.7 (inactive)	0.18 (inactive)	0.143 (inactive)	-0.206 (inactive)	1.32 (inactive)	1.13 (inactive)	0.198	0.13
CCN1C(=O)[C@H]2[C@H]3[C@H](O)[C@H](O)CC(=NOC(C)CN4CCCc5nc(C)c(C)cc54)[C@@H]3CC[C@H]2C1=O (stereo not given in full)	-1.01	-0.0189 (inactive)	-2 (inactive)	0.988 (inactive)	-0.112 (inactive)	0.49 (inactive)	0.836 (inactive)	0.583 (inactive)	-2.01	0.109
CC(CCN1CCCCc2nc(C)c(C)cc21)=NO[C@H](C)c1cn([C@@H]2COC[C@H]2O)nn1	0.404	1.62 (inactive)	-1.64 (inactive)	-0.21 (inactive)	-0.561 (inactive)	0.811 (inactive)	0.715 (inactive)	0.821 (inactive)	-0.256	0.256
CO[C@H]1COC(=O)CC=C[C@@H](C)COC(=O)[C@H]2CCCN2C(=O)CC=C[C@H]1C	-0.3	-0.872 (inactive)	-0.0093 (inactive)	0.119 (inactive)	0.246 (inactive)	0.473 (inactive)	1.14 (inactive)	0.745 (inactive)	-0.258	0.0595
O=C1[C@H]2CCn3c(=O)n(-c4ccccc4)c(=O)n3[C@H]2[C@H](O)[C@@H]2O[C@H]12	-0.507	-0.251 (inactive)	-0.468 (inactive)	-0.106 (inactive)	-0.212 (inactive)	-0.303 (inactive)	-0.447 (inactive)	-0.489 (inactive)	-0.579	-0.287
O=C1CCCC=C1C(O)c1ccc([N+](=O)[O-])cc1 (stereo not given)	-0.426	-0.851 (inactive)	-0.57 (inactive)	-0.42 (inactive)	-0.47 (inactive)	-0.66 (inactive)	0.47 (inactive)	0.4 (inactive)	-0.865	-0.0019
C#CCCCON=C1[C@H]2CCn3c(=O)n(Cc4cc5c(cc4Cl)OCO5)c(=O)n3[C@H]2[C@H](O)[C@@H]2O[C@H]12	-0.242	0.606 (inactive)	-0.16 (inactive)	0.605 (inactive)	-0.106 (inactive)	0.432 (inactive)	0.313 (inactive)	-0.506 (inactive)	0.0334	-0.168
O=C1C=C[C@@H](O)[C@@H]2[C@@H]3C(=O)N(Cc4ccccc4)C(=O)[C@@H]3CC[C@@H]12	-0.178	-0.459 (inactive)	0.183 (inactive)	-0.136 (inactive)	0.647 (inactive)	-0.83 (inactive)	0.479 (inactive)	0.116 (inactive)	-0.242	-0.0566
COC(=O)[C@H](C)NC(=O)CC=C[C@@H](C)[C@@H]1C=C[C@H](O)[C@@H](CO)O1	-0.261	0.104 (inactive)	-0.543 (inactive)	-0.0763 (inactive)	0.25 (inactive)	0.253 (inactive)	0.64 (inactive)	0.384 (inactive)	-0.845	0.0623
CC(C)(C)N1C(=O)[C@H]2[C@H]3[C@H](O)[C@H](O)CC(=NOC[C@@H](O)COCc4ccco4)[C@H]3CC[C@H]2C1=O	-0.488	0.262 (inactive)	-0.622 (inactive)	0.748 (inactive)	-0.0606 (inactive)	0.0001 (inactive)	-0.0207 (inactive)	-0.149 (inactive)	-0.583	-0.334
COc1ccc(O[C@H]2C=C[C@@H](C#Cc3ccccc3)O[C@@H]2CO)cc1	0.124	-10.4 (active)	-1.24 (inactive)	-0.759 (inactive)	0.0372 (inactive)	-0.76 (inactive)	0.633 (inactive)	0.14 (inactive)	-0.021	-0.0412
Cc1ccc2[nH]c3nc(CCCn4ccnc4-c4ccccc4)nnc3c2c1	-0.256	-0.104 (inactive)	-1.15 (inactive)	0.411 (inactive)	0.0737 (inactive)	-0.212 (inactive)	0.164 (inactive)	0.183 (inactive)	-0.976	-0.119
COC(=O)CC=C[C@@H](C)[C@@H](C=NOC[C@@H](O)COCc1ccco1)OC	-0.195	-0.656 (inactive)	-0.45 (inactive)	-0.527 (inactive)	-1.23 (inactive)	0.12 (inactive)	0.539 (inactive)	0.803 (inactive)	0.11	0.0345
COc1ccc(OC[C@H]2CN3[C@@H](CC[C@@H](C)[C@@H]3c3ccc(Br)cc3)C(=O)O2)cc1	-0.699	-1.63 (inactive)	0.649 (inactive)	0.217 (inactive)	-1.52 (inactive)	-0.13 (inactive)	-1.87 (inactive)	-1.35 (inactive)	-0.134	-0.129
CC(=O)OC[C@H]1O[C@H](CCON=C(C)C)C=C[C@@H]1OC(C)=O	-0.97	0.421 (inactive)	-0.54 (inactive)	-0.0136 (inactive)	0.265 (inactive)	0.404 (inactive)	0.795 (inactive)	-0.844 (inactive)	-0.0326	-0.102
COC(=O)CC=C[C@@H](C)[C@@H](C=NOC[C@@H](O)[C@H]1O[C@@H]2OC(C)(C)O[C@@H]2[C@H]1O)OC	-0.904	-0.385 (inactive)	-0.311 (inactive)	0.757 (inactive)	-0.525 (inactive)	0.442 (inactive)	0.404 (inactive)	0.493 (inactive)	-1.51	-0.158
CCOC(=O)[C@H](Cc1ccccc1)NC(=O)CCC1CC(OC(=O)NCc2ccc3c(c2)OCO3)CC2(CCCC(COC(=O)NCCCN3CCCC3=O)O2)O1 (stereo not given in full)	0.557	-0.547 (inactive)	0.913 (inactive)	-0.59 (inactive)	-0.801 (inactive)	-0.012 (inactive)	-0.131 (inactive)	0.186 (inactive)	1.36	-0.124
CC1(C)O[C@H]2OC([C@H](O)CON3C(=O)c4ccccc4C3=O)[C@H](O)[C@H]2O1 (stereo not given in full)	0.109	0.457 (inactive)	-0.409 (inactive)	-0.559 (inactive)	-0.151 (inactive)	-0.854 (inactive)	0.345 (inactive)	0.209 (inactive)	0.0738	-0.261
CCOC(=O)[C@H](CC(C)C)NC(=O)CCC1CC(OC(=O)NCCc2ccc(F)cc2)CC2(CCCC(COC(=O)NCc3cccc(C(F)(F)F)c3)O2)O1 (stereo not given in full)	0.0989	0.924 (inactive)	0.0492 (inactive)	0.324 (inactive)	0.672 (inactive)	0.924 (inactive)	0.687 (inactive)	0.0609 (inactive)	0.15	-0.383
